Assay results from article PMC12136788.
Residue numbers refer to the chain shown, from its start. The full ranking holds about 24,000 sequences; the median of “enrichment r” is about 0.99, and the highest 2% start at about 3.7. The full list was thinned out, with the highest values kept by preference.

T1: UNK ZnF1-3 (human, UniProt Q9C0B0 31-174)
T1 sequence: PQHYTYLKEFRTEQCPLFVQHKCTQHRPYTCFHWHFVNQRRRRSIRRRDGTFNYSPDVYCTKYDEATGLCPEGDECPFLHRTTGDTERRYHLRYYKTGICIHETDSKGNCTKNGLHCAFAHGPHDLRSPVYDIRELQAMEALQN

B1: chr1:241675328:241675329:-_ENSG00000091483_ENST00000366560|hu_mus|FALSE|FALSE (ssRNA)
RNA: GGGAGUUCUACAGUCCGACGAUCGCUUUUGUUAACAUGAUCAUUGGGGUGCACAGGCUUCUUGCUGCCAAGUUCACCUCCUAACAUUUCAAUUGCUCUGUUGCUAAUGACUUCAUUUACAUUCAUGUUUGUCUGGGUUCCUGACAACAGAGGAUUGAGCAUCA
B2: chr17:45747064:45747065:+_ENSG00000108424_ENST00000290158|hu_hu|hu_hu_hu_mus_True|38_108 (ssRNA)
RNA: GGGAGUUCUACAGUCCGACGAUCGCCUACAGUCCAUGCUGUUGUGUCUCGAACAACUACACUGGGGUCUUUCAUUAGUUCUAUUAGGGUGGGCAUAGCCUGUAUAACUAAUGGUUUCAGUUGAUUAGGCUCUGGUCCUUCCAACAACAGAGGAUUGAGCAUCA
B3: chr18:10010020:10010021:-_ENSMUSG00000047879_ENSMUST00000092096|mus_hu|FALSE|FALSE (ssRNA)
RNA: GGGAGUUCUACAGUCCGACGAUCCUCGGCAAACUGUGGGAAAGCCAUGUGCAAAAACUGCAGUAGAAUAAUAGGUGGAAUACUGGAAGAAGUUUUAUCCAUGGAAUCAAACAAAUCUCUAAGGGCUGCAGUAAUAUACUGCGCCAACAGAGGAUUGAGCAUCA
B4: chr7:149068622:149068623:-_ENSMUSG00000025139_ENSMUST00000001950|mus_hu|mus_mus_mus_hu_False|68_98 (ssRNA)
RNA: GGGAGUUCUACAGUCCGACGAUCGUGAGGCCUCUGAGUGAGGUUCCUGGUCUGUCCUGGGUUAGAGCUGCUGGUAACACGGAACAUACCAUCUAGAACGUUCCAGUCCCGCCUGACACCUUCAUUCCCAAUGGAGAAGAAAUCCAACAGAGGAUUGAGCAUCA
B5: chr7:141445308:141445309:+_ENSG00000106028_ENST00000265304|hu_hu|hu_hu_hu_mus_False|48_68 (ssRNA)
RNA: GGGAGUUCUACAGUCCGACGAUCUAUGAUUGUUGUUGCUUGCCGCCUCACAUUGUUUUUAUCCAUGUAUUCACCAUAGUCCACUUUCCCUUCCAAAAAUAUACGAGCCCCCUUUUUCACAUACUGAUAUGCCACAUCUCUGAGCAACAGAGGAUUGAGCAUCA
B6: 120768192_120770490_416_CDS_ENSMUSG00000043207_ENSMUST00000058754|mouse|control|control (ssRNA)
RNA: GGGAGUUCUACAGUCCGACGAUCGCUGAAGGUACUUUUAUCCAGUUGAUACAAUCGAGAUUUCUCAAACGUGUCCGAAUCCAUGAUCUGUUCUAACUCUGCUGGUACGCGAGUCGUCGUUUUGUAUAUCCUUCUCUGCCGCUGCAACAGAGGAUUGAGCAUCA
B7: chr15:76909541:76909542:-_ENSMUSG00000033565_ENSMUST00000166610|perfect_dup|motif|central (ssRNA)
RNA: GGGAGUUCUACAGUCCGACGAUCAACAUGAUCAAUAAUUUAUACACAUGGAGAGUAAUACAAAAAAAUAAGGAAUAAAAGCGGAAGAUCUAACUACUCCGACCUUCACAAUUCCAGCUACUUGAUAAUAAUAGGAGUAACCCACAACAGAGGAUUGAGCAUCA
B8: chr15:76909541:76909542:-_ENSMUSG00000033565_ENSMUST00000166610|perfect_dup|FALSE|FALSE (ssRNA)
RNA: B7 RNA with G82U, G83A
B9: chr1:163117127:163117128:-_ENSG00000143248_ENST00000313961|hu_mus|hu_hu_hu_mus_False|48_78 (ssRNA)
RNA: GGGAGUUCUACAGUCCGACGAUCUGCUACAAAGGAUGUAACUCAACUCACAGGGCAUGAUUUCAUAGCCUGACCAGAUGACUACUUGAUUAACUCCUUAUAAAAUUCAGAGCGCACAAAGCGGGGCAGAGAAUCCUUCUCCAUCAACAGAGGAUUGAGCAUCA
B10: chr1:163117127:163117128:-_ENSG00000143248_ENST00000313961|hu_mus|hu_hu_hu_mus_False|18_78 (ssRNA)
RNA: B9 RNA with A92G, G123A
B11: chr20:57570089:57570090:+_ENSG00000101158_ENST00000344018|hu_mus|FALSE|FALSE (ssRNA)
RNA: GGGAGUUCUACAGUCCGACGAUCACUCCCACACACACACAUACAACUCAACAUUACUCUUGGAAACUUAAAGUAACUGACCAUCUGGGUCAUAGGAAGGAAACUUACAUAAACCCUUCAUGAAGUGUCCCAGCUGCUAGAUUCCAACAGAGGAUUGAGCAUCA
B12: chr1:60041781:60041782:+_ENSMUSG00000041040_ENSMUST00000036540|mus_hu|mus_mus_mus_hu_False|18_88 (ssRNA)
RNA: GGGAGUUCUACAGUCCGACGAUCAAGUUUACAAUAGUAAAGUAAAUCAAAUUUAGUCAAAUUUUCUUUUAUUUUCCUUCACAAAAGAAAAUCUUUAUAACCCAGUCCUAGUCUUGGCAGAGAAAGCAGCUAUAAAUUCUGACUCAACAGAGGAUUGAGCAUCA
B13: 168352429_168352549_4431_CDS_ENSG00000130396_ENST00000400822|human|control|control (ssRNA)
RNA: GGGAGUUCUACAGUCCGACGAUCAAUGUACUGCAAGUCUCUGCGCUCGAUCGUGCGGGGCUGCUGCUGAGGCUGCAGCUCCCGAAUGACUGUUUCCUGUGGCCGCUGGAGUGUGGAAGGCUUUUCGGGCUUCAUCUGCUGUGCCAACAGAGGAUUGAGCAUCA
B14: chr2:201681052:201681053:+_ENSG00000082153_ENST00000409600|hu_hu|FALSE|FALSE (ssRNA)
RNA: GGGAGUUCUACAGUCCGACGAUCUUUUACUUCAUCUUCAAAACCUUUCUCCAGGUAUUUGUAGCGCCUGAUUAACUUGUUAAAAACCUGAGCAAAUGCUUGCAUGGUCUCUAGAUCUUCUUGGGCUGCAAACACGCAGACAUCCAACAGAGGAUUGAGCAUCA
B15: 5253780_5253900_1103_CDS_ENSG00000029725_ENST00000262477|human|control|control (ssRNA)
RNA: GGGAGUUCUACAGUCCGACGAUCAACUUGUCGGAGCUGUUCUGAAGUUAGCACAAUCUCCAUUCGCUGCAUGUCUCUCAUCAGUAAACGCUGAGAUUCCAGAAACUGGUCAUUGGCCUUCUGCCACGUAUGUUUUAACUGGUUCAACAGAGGAUUGAGCAUCA
B16: chr22:32879901:32879902:+_ENSG00000100225_ENST00000397426|hu_mus|hu_hu_hu_mus_False|48_98 (ssRNA)
RNA: GGGAGUUCUACAGUCCGACGAUCCUCUUCCAUACUCGCAUUAUCUUGAAUUGACUCAGCUUCAACAUUUUGACUAGGCCCUUCCAUACUGUCGUCAGUCCAGGCAUCAAAUGGGGUGGCCUGUCCUUGGGAUGAAUCAGUCCCCAACAGAGGAUUGAGCAUCA
B17: chr17:56552419:56552420:-_ENSMUSG00000013236_ENSMUST00000086828|mus_mus|mus_mus_mus_hu_False|78_98 (ssRNA)
RNA: GGGAGUUCUACAGUCCGACGAUCAAAAAAUACACUAUAAAAAAAAAAUGAAAUGUCAGAAAAAGAAGUUACACUGAGAGUUUUAAAAGAAAGCUGGAUUCUGGUCCCAGCCCAGUGUCCCCAGGCUGCAGAGCGGGGAGGAGCCAACAGAGGAUUGAGCAUCA
B18: chr17:56552419:56552420:-_ENSMUSG00000013236_ENSMUST00000086828|mus_mus|mus_mus_mus_hu_False|1_78 (ssRNA)
RNA: B17 RNA with A38U, A39U, A138C, G139A, C143G
B19: chr17:56552419:56552420:-_ENSMUSG00000013236_ENSMUST00000086828|mus_mus|mus_mus_mus_hu_False|78_88 (ssRNA)
RNA: B17 RNA with A38U, A39U, U48A, G49A, A50G, U53A, G54A, U55A, C56A
B20: chr17:56552419:56552420:-_ENSMUSG00000013236_ENSMUST00000086828|mus_mus|mus_mus_mus_hu_False|58_78 (ssRNA)
RNA: B17 RNA with A38U, A39U, G77C, G79C, U81A
B21: 86747786_86748123_1683_CDS_ENSMUSG00000035671_ENSMUST00000039480|mouse|control|control (ssRNA)
RNA: GGGAGUUCUACAGUCCGACGAUCGUGCUGGUAGGCCAGCUUUCGCUUCUCUGGGGCUGAGUCUGGGAAAAGAGAGUGAGGCUCCUCCUCCAGGCGACAGGCCUCCAGCAGUGCCCUGCAGAGGCAGCCAAUGGGAUCCAGGGGCAACAGAGGAUUGAGCAUCA
B22: chr11:77336104:77336105:-_ENSG00000074201_ENST00000525064|hu_mus|hu_hu_hu_mus_False|68_98 (ssRNA)
RNA: GGGAGUUCUACAGUCCGACGAUCCUCACACAUUGCUGUGAACAUUGCCUCCAAUGCUGACUUAUCACUAGGCACAAAUCGAAAUUCAGAAAUGGGUUCAACAUCAUCAUUGUCUUCCUCAUCUUCAUCAGAGAGAGGUUCUUUCAACAGAGGAUUGAGCAUCA

Target: T1, UNK ZnF1-3
Experiment: nsRBNS (natural sequence RNA bind-n-seq); RBNS binding buffer (assumed for nsRBNS): 25 mM Tris pH 7.5, 150 mM KCl, 3 mM MgCl2, 0.01% Triton X-100, 500 ug/ml BSA, 20 U/ml SUPERase-In, 4 C; UNK is unkempt and MSI1 is Musashi-1; names of the RNAs are library labels; protein concentration not given here; high values mean tight binding

| Binder | binding signal |
| --- | --- |
| B1 | 0.274 enrichment R |
| B2 | 0.577 enrichment R |
| B3 | 1.59 enrichment R |
| B4 | 0.742 enrichment R |
| B5 | 0.799 enrichment R |
| B6 | 0.656 enrichment R |
| B7 | 8.91 enrichment R |
| B8 | 6.42 enrichment R |
| B9 | 1.08 enrichment R |
| B10 | 0.919 enrichment R |
| B11 | 1.41 enrichment R |
| B12 | 0.9 enrichment R |
| B13 | 0.667 enrichment R |
| B14 | 0.452 enrichment R |
| B15 | 0.594 enrichment R |
| B16 | 0.919 enrichment R |
| B17 | 8.48 enrichment R |
| B18 | 3.68 enrichment R |
| B19 | 12.6 enrichment R |
| B20 | 8.52 enrichment R |
| B21 | 0.778 enrichment R |
| B22 | 0.885 enrichment R |
